# Shown are actives, neighbours in structure and some others; about 2.6% of the full set was active somewhere.
# PHOSPHO1 block: blocks human PHOSPHO1 phosphatase activity; Q8TCT1; recombinant PHOSPHO1, absorbance phosphatase assay; inhibition, % at 13.3 µM; hit rate 1.1% among 290,000; AID 1565; in the data active means inhibition above about 60%
# CRFR2-BP antag: antagonists of CRF-binding protein/CRF-R2 receptor complex; HEK293 CRF-R2/CRF-BP, CRF-induced calcium fluorescence; inhibition, % at 11.8 µM; hit rate 0.59% among 350,000; AID 588475;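 active means inhibition of the ligand-induced calcium signal above about 50% at the single tested concentration, limit read from the data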
# eIF4H inh: inhibitors of RNA binding by human eIF4H | Q15056 | inhibition, % at 35 µM | AID 2012 | eIF4H fluorescence polarization binding assay | hit rate 0.94% among 290,000;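 further: calls also rest on retests at 20 µM and on dose response follow-up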
# PABP FP inh: PABP-poly(A) binding inhibition; P11940; PABP-poly(A) RNA binding, fluorescence polarization; inhibition, % at 35 µM; hit rate 1% among 290,000; AID 2014;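 further: calls also rest on retests at 20 µM and on dose response follow-up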
# MLLE-PAM2 inh: blocks PAM2 peptide binding to the PABP1 MLLE domain. P11940. inhibition, % at 20 µM. GST-MLLE / FITC-PAM2 fluorescence polarization. hit rate 0.36% among 360,000; in the data active means inhibition above about 35%, passing the limit was not always enough;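 further: plate controls were DMSO wells with GST-MLLE for no effect and wells lacking GST-MLLE protein for full effect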
# The depositor's hits bear a star; u = inconclusive; x = no result given; + = active, no number. Unless noted, how the calls were made is not given here.
SMILES,PHOSPHO1 block,CRFR2-BP antag,eIF4H inh,PABP FP inh,MLLE-PAM2 inh
COc1ccc(CN(C)CC(=O)Nc2ccccc2C(=O)NC2CC2)cc1OC,x,0.7,x,x,4.2
Nc1ccc(Nc2ccccc2)c(S(=O)(=O)O)c1,32.7,-1.2,95.2*,69.0*,-5.8
CN=C(c1ccco1)n1c(=S)nc(-c2ccco2)n(C)c1=S,89.4*,49.9,26.0,51.9,32.4
N#C/C(=C/c1cn(-c2ccccc2)nc1-c1cccc(OCc2ccc(F)cc2)c1)C(=O)NCCCn1ccnc1,2.4,-16.1,79.8,0.8,-8.5
Cc1ccc(S(=O)(=O)N2c3ccccc3OCC2C(C)(C)C)cc1 (centres undefined),-10.4,90.3*,3.6,6.8,0.6
C=CCOn1c(C)c(C(C)=O)c2c3nonc3ccc21,0.5,-1.2,27.3,-14.2,-2.7
Cc1noc(C)c1COC(=O)[C@H](C)NS(=O)(=O)c1ccc(Cl)c(Cl)c1,19.3,10.2,-2.5,2.6,-6.7
COc1ccc(N2Cc3ccc(C(=O)N/N=C\c4ccc(O)cc4O)cc3C2)cc1,-23.9,x,64.7*,19.7,x
CCN(CC)c1ccc(C=N/C(C#N)=C(\N)C#N)cc1,22.9,-20.9,u,68.9*,-90.7
O=C(O)c1ccccc1C(=O)N1CCN(c2ccccc2)CC1,8.9,-17.7,-7.6,1.6,0.6
COc1ccc(-c2c[n+]3c(n2-c2ccccc2)CCCCC3)cc1,-25.4,-11.6,u,53.5*,-0.1
CNc1ccc(Br)cc(C(=O)/C=C/c2ccc(OC)cc2OC)c1=O,-9.8,3.5,39.7,4.6,-46.1
Nc1c(C(=O)O)sc2nc(-c3ccc(F)cc3)cc(-c3ccccc3)c12,-35.2,-4.7,80.7,47.9*,-41.9
Cc1ccc(CSCC(=O)Nc2cc(S(=O)(=O)N3CCOCC3)ccc2OC(C)C)cc1,x,64.0*,x,x,-16.1
Nc1c(C(=O)Nc2ccccc2)sc2nc3c(c(-c4ccco4)c12)CCC3,86.6*,-4.3,84.3*,62.5*,3.0
CCOC(=O)c1c(S(=O)(=O)NCC(=O)NCc2ccccc2Cl)c(C)n(C)c1C,61.6*,-19.1,-4.3,-2.5,12.1
O=C(O)c1ccc(N2C(=O)c3ccccc3C2=O)cc1[N+](=O)[O-],x,11.8,x,x,5.4
CC[C@]12c3[nH]c4ccc(OC)cc4c3CCN1C(=O)C(CC(=O)NCCCOC)C[C@@H]2C(=O)N1CCN(C(=O)c2ccco2)CC1 (some centres undefined),x,53.3*,x,x,2.7
CC(=O)Nc1ccc(-c2ccnc3c2CC(C)(C(=O)Nc2cccc(Oc4ccccc4)c2)O3)cc1 (centres undefined),x,x,x,x,5.7
O=C(NCc1cn2ccccc2n1)C1CCC(=O)N(Cc2ccccc2F)C1 (centres undefined),38.2,61.3*,8.5,8.1,0.2
NC(=O)c1ccccc1N/C=C1\CCCCC1=O,-21.6,-14.4,0.7,-6.4,8.1
CN(Cc1ccc(Cl)cc1)C(CCc1ccccc1)C(=O)NC1CCCCC1 (centres undefined),x,x,x,x,-2.0
CC(C)C[C@H](NC(=O)Nc1ccc2c(c1)OCCO2)C(=O)O,15.9,11.7,-2.4,-0.9,-5.1
COc1ccc(-c2cc(C(=O)N3CCCCCC3)c3ccccc3n2)c(OC)c1,6.1,0.3,84.3*,48.0*,19.4
Cc1cc2nc(C)n(CCCN)c2cc1C,60.1*,54.1*,-4.6,30.4,6.6
SMILES,PHOSPHO1 block,CRFR2-BP antag,eIF4H inh,PABP FP inh,MLLE-PAM2 inh
CC(=O)N=c1sc(S(N)(=O)=O)nn1C,-8.7,110.9*,-5.5,-7.5,14.3
Cc1ccc(NC(=O)c2ncn(CCCNCC3CCCCC3)n2)cc1C,x,-3.2,x,x,5.1
COc1ccc(NC(=O)/C(C#N)=C/C=C/c2ccco2)cc1,1.7,-14.4,77.9,+,14.0
Cc1cccc(-c2n[nH]nc2C2=CC(=O)CC(C)(C)C2)c1,x,17.2,x,x,-16.9
CC(OC(=O)C1CCN(S(=O)(=O)c2ccc3c(c2)OCCO3)CC1)C(=O)NC1(C#N)CCCCC1 (centres undefined),x,-5.5,x,x,-5.8
COc1cc(-c2coc3c(C(=O)NCc4cccc(Cl)c4)cccc23)ccc1O,x,x,x,x,1.8
Nc1ccc(N2CCCCCC2)cc1,39.1,x,82.7*,71.3*,x
N#CCc1ccc(Oc2ncc(C(F)(F)F)cc2Cl)cc1,16.5,-13.9,-1.6,5.4,4.5
CCc1nnc(NC(=O)c2cc(-c3ccccn3)nc3ccccc23)s1,20.2,-4.9,-15.0,-3.6,-0.7
CC1C2(C)OC(=N)C(C#N)(C(C)O2)C1(C#N)C#N (centres undefined),10.6,4.3,47.7,17.5,64.0*
CCOC(=O)c1cc(C#N)c(N2CCN(c3ccccn3)CC2)nc1-c1ccccc1,29.2,54.2*,-1.6,-17.5,-2.8
CCc1cc(=O)oc2cc(C)c(CN3CCCC(C)C3)c(O)c12 (centres undefined),-6.7,-6.4,63.3*,62.6*,5.4

# Screens as filed in PubChem BioAssay.
